Shown are actives, neighbours in structure and some others; about 11% of the full set was active somewhere.
OTUD3 block: blocks human OTUD3 ubiquitin-rhodamine cleavage; Q5T2D3; purified OTUD3, Ub-rhodamine fluorescence, 2 h; inhibition, % at 25 µM; actives 0.7% (n = 47,000); AID 1645858
Target sequence (Q5T2D3 whole entry, looked up): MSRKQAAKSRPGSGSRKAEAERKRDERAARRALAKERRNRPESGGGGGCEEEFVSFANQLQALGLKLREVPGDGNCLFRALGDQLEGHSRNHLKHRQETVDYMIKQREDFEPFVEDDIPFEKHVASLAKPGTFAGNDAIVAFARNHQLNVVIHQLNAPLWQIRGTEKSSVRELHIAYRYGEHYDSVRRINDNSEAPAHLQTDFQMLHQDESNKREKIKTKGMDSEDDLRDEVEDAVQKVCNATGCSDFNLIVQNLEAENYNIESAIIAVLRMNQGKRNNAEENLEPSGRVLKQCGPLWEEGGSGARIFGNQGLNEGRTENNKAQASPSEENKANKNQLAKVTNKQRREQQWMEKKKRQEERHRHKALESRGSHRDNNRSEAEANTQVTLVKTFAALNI
USP30 block: human USP30 deubiquitinase inhibition; actives 5.3% (n = 47,000); inhibition, % at 25 µM; purified USP30, Ub-rhodamine cleavage fluorescence; Q70CQ3
USP28 block: blocks human USP28 ubiquitin-rhodamine cleavage; inhibition, % at 25 µM; actives 3% (n = 47,000); purified USP28, Ub-rhodamine cleavage fluorescence, 30 min
USP17 block: blocks human USP17 ubiquitin-rhodamine cleavage. actives 6.5% (n = 47,000). inhibition, % at 50 µM. A8MUK1. AID 1645855. purified USP17, Ub-rhodamine cleavage fluorescence, 3 h
Numbers without * were called inactive; / = not tested or not shown. Rule as the data show it: active = inhibition above about 30%; inactive = the rest.

SMILES	OTUD3 block	USP30 block	USP28 block	USP17 block
CCCC(=O)Nc1nc2ccc(CCC(=O)NC(C)c3ccccc3)cc2s1 (centres undefined)	8	-13	-9	15
c1ccc(-c2noc(NC3CCCC3)n2)cc1	-9	-4	4	-5
Cc1cccc(NC(=O)Cn2c(=O)nc(N(C)c3ccccc3)c3ccccc32)c1	1	15	41*	23
O=C1c2cccc(OCc3ccc(Cl)cc3)c2CCN1Cc1cccnc1	-2	32*	23	18
COc1ccc(CCNC(=O)CCCCn2c(=O)c3ccccc3n(Cc3cccc(Cl)c3)c2=O)cc1OC	18	53*	21	34*
CCOc1nc2cccnc2n(CC(=O)Nc2ccccc2CC)c1=O	-45	-175	-33	-20
O=[N+]([O-])c1cccc(CSc2nnc(/C=C/c3ccccc3)o2)c1	12	26	58*	18
O=C1c2ccccc2-n2c1nc1ccccc1c2=O	-14	-12	-7	50*
CC(C)NC(=O)[C@H]1C[C@@H]2CN(S(=O)(=O)C3CC3)C[C@H]1O2	10	23	5	9
Cn1c(=O)sc2cc(NC(=O)c3ccc(Br)cc3)ccc21	-28	-49	-2	59*
COc1ccccc1N1CCN(C(=O)CCn2c(=O)[nH]c3ccccc3c2=O)CC1	-2	-11	-6	-3
Cc1cc(N2CCOCC2)nc(N2CCN(C(=O)C(C)Oc3ccccc3)CC2)n1 (centres undefined)	9	-3	-6	-4
CC1(C)CC2CC(C)(CN2Cc2c(O)ccc3ccccc23)C1 (centres undefined)	-3	-24	1	57*
Cc1[nH]c(C)c(S(=O)(=O)N2CCCC2)c1-c1nnc(C2CCC2)o1	-1	-13	-6	-5
Cc1c(Cl)cccc1NC(=O)Cn1c(=O)c2ccccc2n2nncc12	-14	-109	-31	50*
Clc1cccc(N2CCN(c3ncnc4nc[nH]c34)CC2)c1	7	5	5	56*
Cc1ccc(S(=O)(=O)c2nc(-c3ccccc3F)oc2N2CCCCCC2)cc1	14	26	6	2
Cc1cc(C)c(N(C(=O)CN2C(=O)c3ccccc3S2(=O)=O)C(C(=O)NCC2CCCO2)c2ccc(F)cc2)c(C)c1 (centres undefined)	1	13	7	9
O=C(NCc1noc(C2CCCCC2)n1)C1CCCC1	-6	-8	-21	-13
CNc1nc2c(c(=O)n1-c1ccccc1)CN(S(=O)(=O)c1ccccc1F)CC2	-7	-9	-6	-10
Cc1oc2ccccc2c1CN1CCC2(CC1)CC1(CO2)NC(=O)c2ccccc2N1 (centres undefined)	-26	-96	-34	-28
Cc1noc(C)c1CN1CCOC(c2ccc(F)cc2)C1 (centres undefined)	-2	0	-4	0
Cc1ccc(NC(=O)COc2ccc(-c3nc(C(C)C)no3)cc2)c(F)c1	10	32*	6	37*
COc1cnc(CSc2ncccn2)cc1OCC(=O)Nc1cccc(F)c1	2	32*	4	-7
O=C(Cc1cccs1)Nc1nnc(SCc2ccc([N+](=O)[O-])cc2)s1	-15	-176	10	-4
SMILES	OTUD3 block	USP30 block	USP28 block	USP17 block
CC(C(=O)NCCc1ccccc1)n1nc(-c2ccccc2)c2cc(Cl)ccc21 (centres undefined)	34*	55*	18	48*
CCS(=O)(=O)n1nc(NCc2ccc(C)cc2)nc1NCc1ccc(C)cc1	13	19	14	26
O=C(Cc1noc2ccccc12)NCC(=O)Nc1ccc(Cl)cc1	9	25	23	77*
Cc1nc(-c2cccc(NC(=O)c3cccc(F)c3)c2)cs1	-9	-13	12	-8
CC(=O)c1cccc(NC(=O)c2ccc(-c3noc(C)n3)cc2)c1	14	14	30*	21
CC(C)(C)c1ccc(C(=O)Nc2ccc(Cn3cncn3)cc2)cc1	-4	3	56*	3
CCOc1ccc(C2=NCCNC3=C2C(c2ccccc2)N(c2ccccc2)C3=O)cc1 (centres undefined)	23	54*	20	7
CC(C)(C)c1ccc(C(=O)Nc2ccc(Oc3cccnc3)nc2)cc1	8	13	53*	0
Cc1ccc(OCc2nc3ccccc3n2C(C)c2ccccc2)cc1 (centres undefined)	18	34*	27	17
CCn1c(=O)c(NCc2ccc(Cl)cc2)nc2ccncc21	-3	34*	9	48*
COc1ccc(Nc2nc3c(S(=O)(=O)c4ccc(C)cc4)nnn3c3ccsc23)c(OC)c1	13	67*	16	28
Cc1nc(-c2cccc(NC(=O)c3ccccc3)c2)cs1	-10	-22	4	-14
Fc1ccc(-c2nnc(Cc3nc(-c4ccccc4F)no3)o2)cc1	8	-13	0	13
COc1cc(Br)c(CC(=O)OCC(=O)c2cc(C)n(-c3ccc(Cl)cc3)c2C)cc1OC	-11	-59	-10	-28
Cc1ccc(CNC(=O)Cc2nnc(-c3ccc4ncccc4c3)o2)cc1	-9	-115	11	31*
COc1cccc(CC(=O)NC2CCN(c3ccc(F)cc3)C2=O)c1 (centres undefined)	-13	-36	-8	/
COc1ccc(-c2ocnc2C(=O)Nc2ccccc2F)cc1OC	37*	81*	27	76*
Cc1ccccc1OCCC(=O)Nc1cccc(S(=O)(=O)Nc2ccccc2Cl)c1	17	26	29	55*
O=C(c1cc(-c2ccncc2)n[nH]1)N1CCC(C(=O)N2CC=C(c3ccccc3)CC2)CC1	7	19	16	64*
Cc1nc2ccc(NC(=O)COc3ccccc3F)cc2s1	-8	-10	-4	-7
CCCc1cc(=O)n2[nH]c(-c3ccccc3)cc2n1	-7	-8	-9	-14
CNC(=O)c1cc2c(nc1NC(C)C)CCN(Cc1ccc(OC)cc1)CC2	-74	-300	-95	-112
COc1ccc(C(=O)Nc2cc(-c3ccccn3)no2)cn1	15	20	63*	5
CCOC(=O)N1CCN(C(=O)c2ccc3c(=O)n(CCOC)c(=O)[nH]c3c2)CC1	-1	4	-3	-11
O=C(Nc1ccc(F)cc1)Nc1ccccc1OCc1cc(=O)n2ccccc2n1	33*	46*	31*	41*
O=c1[nH]c2c(-c3ccccn3)nsc2c(=O)n1Cc1ccc2c(c1)OCO2	-53	-127	-98	-23

High-throughput results deposited in PubChem BioAssay by Buhrlage Lab, Dana-Farber Cancer Institute and Novartis Institutes for BioMedical Research (Cambridge, Mass).
